Data as given in PubChem BioAssay AID2615 (Southern Research Specialized Biocontainment Screening …, 2010).
Activity calls are given as the source filed them. The rule behind the calls is not given here.

Test: antiviral efficacy and BSC cell toxicity – BSC cells, SV40 T antigen inhibitor project, confirmation (AID 2615)
Conditions: outcome: CPE inhibition; viability: CPE inhibition, viability, at 100 µM, stronger effect = lower value

With `CCN(CC)C(=O)c1ccc2nc(N)sc2c1` the outcome was “inactive” and the viability was 87.6%.

With `Nc1nc2ccc(C(=O)N3CCCCC3)cc2s1` the outcome was “inactive” and the viability was 103%.

For `Nc1nc2ccc(C(=O)N3CCOCC3)cc2s1`, the outcome was “inactive” and the viability was 101%.

In the case of `Cc1ccc2c(c1)C1C=CCC1C(C(=O)O)N2` (configuration not stated), the outcome is reported as “inactive” and the viability is reported as 41.3%.

With `ClC(Cl)(c1nnnn1-c1ccccc1)c1nnnn1-c1ccccc1` the viability was 0.34%.

For `Nc1nc2ccc(S(=O)(=O)N3CCCCC3)cc2s1`, the outcome was “inactive” and the viability was 0.95%.

In the case of `COc1ccc(-n2nnnc2C(Cl)(Cl)c2nnnn2-c2ccc(OC)cc2)cc1`, the outcome is reported as “inactive” and the viability is reported as 6.3%.

In the case of `ClC(Cl)(c1nnnn1-c1ccc(Br)cc1)c1nnnn1-c1ccc(Br)cc1`, the outcome is reported as “inactive” and the viability is reported as -0.31%.

In the case of `Cc1cc(C)c2c(=O)n(CC(=O)Nc3cccc(Cl)c3C)sc2n1`, the outcome is reported as “inactive” and the viability is reported as 2.65%.
